High-throughput results: PubChem, National Center for Advancing Translational Sciences (NCATS)
A selection: hits, their analogues and other compounds. The true share with any hit is near 11%.
Vaccinia Venus: vaccinia inhibition (Venus reporter) | AID 720580 | Vaccinia virus Venus reporter expression, fluorescence | Potency, µM (highest dose often 36.5 µM), without a hit: at the top dose activity change, negative = inhibition, most hits filed as inhibitors | 0.46% of 330,000 active; calls by dose curve; tested in A549 cells; note: % is set by controls: 0 for no effect and ±100 for the full control effect; nearly all actives have a fitted effect of over 30% in size
Pf growth 96h: P. falciparum growth inhibition at 96 hour, primary screen for plastid delayed-death inhibitors. P. falciparum luciferase reporter growth, 96 h. Potency, µM (top dose mostly 28.7 µM), without a hit: top-dose activity change, negative = inhibition, hits mostly inhibitors. 6.9% of 320,000 active; note: % is set by controls: 0 for no effect and ±100 for the full control effect
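96 h incubation, 37 C, 5% CO2, of luciferase-reporter P. falciparum-infected RBCs (2% hematocrit, 0.05% parasitemia final) with test compounds; endpoint luminescence.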
HCV inh: HCV inhibition. Potency, µM (top dose mostly 41.8 µM), inactives show at the top dose activity change, negative = inhibition, actives largely listed as inhibitors. 3.4% of 340,000 active. Huh7.5.1 HCVcc-Cre infection, luciferase reporter, 44 h. AID 651820; note: % is set by controls: 0 for no effect and ±100 for the full control effect
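Reporter virus HCVcc-Cre (~0.5 moi) infects cells exposed to compound; seeding density 1,000 cells/well with 4 h settling beforehand. Luminescence, 15 sec read, taken 44 h post-infection following a 15 min RT substrate incubation.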
Pf growth 48h: P. falciparum growth inhibition at 48 hours (one generation) | 5.9% of 310,000 active | P. falciparum luciferase growth in erythrocytes, 48 h | AID 504832 | Potency, µM (top dose mostly 28.7 µM), without a hit: at the highest dose activity change, negative = inhibition, usual class: inhibitors; note: % is set by controls: 0 for no effect and ±100 for the full control effect
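Luminescence readout; reporter = integrated firefly luciferase in P. falciparum. RBC culture at 2% hematocrit, 0.1% parasitemia final, 37 C/5% CO2; decreased signal taken as growth inhibition.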
NS1 inh: influenza NS1 inhibition; Potency, µM (series often up to 46.1 µM), inactives show at the top dose activity, positive = more growth; AID 2326; 0.4% of 270,000 active; calls by dose curve; note: actives are rising curves; nearly all actives have a fitted effect of over 50% in size
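OD600 was taken as the measure of yeast growth restored by compound in an NS1-expressing S. cerevisiae strain. Cells had been washed out of glucose medium and diluted 1:100 into galactose -URA medium, pH 6.0.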
Vaccinia mCherry: vaccinia inhibition (mCherry reporter); Vaccinia virus mCherry reporter infection, fluorescence; Potency, µM (titrated, usually from 36.5 µM), for the others: top-dose activity change, negative = inhibition, most hits filed as inhibitors; 0.63% of 310,000 active; AID 720579; calls by dose curve; tested in A549 cells; note: % is set by controls: 0 for no effect and ±100 for the full control effect; nearly all actives have a fitted effect of over 35% in size
An asterisk follows results filed as active; i = inactive; ? = inconclusive; nt = no result shown; ! = not confirmed by another sample; [ ] = another dose, or the depositor's remark. Unless noted, calls come from the whole dose curve; as a rule, active = well fitted inhibition curve with a large enough effect; inconclusive = small, poorly fitted or top-dose-only effect, or another doubt; inactive = no such curve, though single readings can be large or run the other way. Potency is the fitted concentration of half-maximal effect.

SMILES	Vaccinia Venus	Pf growth 96h	HCV inh	Pf growth 48h	NS1 inh	Vaccinia mCherry
CCOC(=O)C1CCN(C(=O)Cn2cnc3sc(C)c(S(=O)(=O)N4CCOCC4)c3c2=O)CC1	1%	?	9%	1.5µM*	-15%	i
O=C(CCS(=O)(=O)c1ccc(Br)cc1)Nc1ccc2c(c1)OCO2	nt	0.47µM*	4%	1%	-1%	nt
Cc1cccc(NC(=O)C2CCC(CNC(=O)[C@@H]3Cc4ccccc4CN3)CC2)c1 (some centres not stated)	-18%	-1%	-9%	13%	-8%	i
CCC1CCc2sc(C(=O)NCc3ccccn3)cc2C1 (configuration not stated)	0%	?	-9%	-16%	-30%	i
COc1c(O)cccc1/C=N/NC(=O)Cn1ccnc1C	nt	-9%	0%	0%	0%	nt
CC(=O)Nc1ccc(NC(=O)C2CCC(N3C(=O)C4C5C=CC(C6CC56)C4C3=O)CC2)cc1 (configuration not stated)	nt	-3%	?	40%	-4%	nt
CCN(c1ccccc1)S(=O)(=O)c1cc(C(=O)Nc2cccc(Cl)c2)ccc1F	?	?	?	?	27%	?
Cc1cccc2cc(CN(CCN3CCCC3)C(=O)NC3CCCCC3)c(=O)[nH]c12	-16%	?	-12%	4.7µM*	2%	nt
CCN(CCn1cccn1)C(=O)c1ccc(OC2CCN(C(=O)CCOC)CC2)cc1	-2%	nt	nt	nt	nt	-26%
Cn1c(N)c(C(=O)COC(=O)c2cc(C(F)(F)F)nc3ccccc23)c(=O)n(Cc2ccccc2)c1=O	-23%	?	3%[8.37 µM]	-17%	?	i
Cc1ccc(Nc2ncnc(N)n2)cc1C	nt	4.1µM*	19%	-44%	3%	nt
Cc1cc(C)n(-c2nc(NCC3CCCO3)c3c4c(sc3n2)COC(C)(C)C4)n1 (configuration not stated)	?	2.3µM*	?	nt	-87%	nt
COc1cccc(NC(=O)CN(C)C(=O)CCNC(=O)c2ccc(Br)cc2)c1	-13%	11%	-5%	1%	nt	-14%
O=c1[nH]c(=O)n(Cc2ccccc2)c2nc(-c3ccco3)cc(C(F)(F)F)c12	-6%	5.9µM*	?	?	-4%	nt
CNc1snc(C)c1C(=O)OCC(=O)Nc1ccc(C)cc1F	-13%	33%	?	9%	nt	0%
COc1ccc(-c2nn(-c3ccccc3)cc2/C=C/C(=O)N2CCN(c3ccccn3)CC2)cc1	-11%	10µM*	?	?	nt	-13%
CC(C)CCN1CCN(Cc2cccn2-c2ccc(Cl)cn2)CC1CCO (configuration not stated)	1%	0%	-7%	9.3µM*	-3%	i
CC1CCCC(C)N1CCCNC(=O)c1ccc2c(c1)NC(=O)c1ccccc1S2 (configuration not stated)	-27%	?	?	4.1µM*	-15%	-15%
O=C(O)c1ccc(N=Nc2c(O)[nH]c3cc(Cl)ccc23)cc1	nt	4.7µM*	30%	?	1%	nt
O=C(Nc1ccc(F)c(F)c1)C(c1ccccc1)N1Cc2ccccc2C1=O (configuration not stated)	-12%	nt	nt	nt	nt	-4%
O=[N+]([O-])c1ccc(Cl)cc1CNc1ccc(F)c(F)c1	-6%	8.3µM*	-8%	3%	-36%	-13%
COC(=O)C(CCC(C(=O)OC)N1C(=O)c2ccccc2C1=O)N1C(=O)c2ccccc2C1=O (configuration not stated)	-6%	nt	33%	nt	nt	i
C=CCn1c(=O)[nH]c2cc(C(=O)N3CCN(c4ccc(C(C)=O)cc4)CC3)ccc2c1=O	nt	6.6µM*	?	nt	-9%	nt
Cc1cccc(NS(=O)(=O)c2cc3c4c(c2)CC(=O)N4CCC3)c1C	nt	75%	?	?	11%	nt
CCOC(=O)N1CCN(c2ncnc3scc(-c4ccccc4)c23)CC1	-17%	?	8.9µM*	?	-34%	-14%
SMILES	Vaccinia Venus	Pf growth 96h	HCV inh	Pf growth 48h	NS1 inh	Vaccinia mCherry
CC(=O)c1cccc(NC(=O)C(CC(C)C)NS(=O)(=O)c2ccc3c(c2)CCN3C(C)=O)c1 (configuration not stated)	-5%	nt	nt	nt	nt	-3%
COc1cccc(C(=O)Nc2ccccc2C(=O)N2CCCC2)c1	-18%	-25%	-3%	nt	-5%	-24%
COc1cc(C2NCC(c3ccc(Cl)cc3Cl)c3c2[nH]c2ccccc32)cc(OC)c1OC (configuration not stated)	-20%	12µM*	?	13µM*	-35%	-25%
Cc1c(NC(=S)N/N=C/c2ccc(Br)cc2)c(=O)n(-c2ccccc2)n1C	-19%	10%	15%	8%	1%	-13%
Oc1ccc(N=Nc2cccc(Cl)c2)cc1C=Nc1ccc(N2CCOCC2)cc1	-4%	-4%	?	?	3%	-6%
CC1CCCN(S(=O)(=O)c2cc(C(=O)NCCc3ccc(S(N)(=O)=O)cc3)ccc2Cl)C1 (configuration not stated)	nt	nt	7.9µM*	nt	nt	nt
CC(=O)c1ccc(N2CCN(C(=S)Nc3cc(C)ccc3C)CC2)cc1	-27%	?	5%	10µM*	1%	-7%
CCOC(=O)c1cccc(Nc2nc(C)cc(C)n2)c1	-16%	-14%	?	25%	-12%	nt
CCC(=O)N1CCc2cc(Br)cc(S(=O)(=O)N3CCC(C(=O)NCCCOC(C)C)CC3)c21	-22%	?	-11%	2.9µM*	-10%	-13%
COc1cccc(N(CC(=O)NC2CCCC2)C(=O)CCC(=O)Nc2nccs2)c1	-2%	-4%	8%	2%	6%	-10%
O=C(CC1N=C2c3ccccc3N=C(SCC(=O)Nc3ccc(F)cc3)N2C1=O)NCc1ccco1 (configuration not stated)	-7%	nt	nt	nt	nt	-6%
COc1ccc(CCNc2ncnc3c2cnn3-c2ccc(F)cc2)cc1	3%	nt	nt	nt	nt	10%
Oc1ccc(C(O)CNCCCCCCNCC(O)c2ccc(O)c(O)c2)cc1O (configuration not stated)	nt	12µM*	nt	7.6µM*	nt	nt
CSc1cccc(NC(=S)N2CCC(N(C)C3CCCCCC3)CC2)c1	-21%	24%	?	-12%	nt	?
CCOc1ccc(CCNC(=O)c2cccc(S(=O)(=O)N3CCCCC3)c2)cc1OCC	-28%	?	?	15µM*	nt	-22%
CCOc1ccccc1Nc1nc(-c2sc(NC(=O)c3cccc(Cl)c3)nc2C)cs1	-5%	4.7µM*	-3%	6.6µM*	-1%	?
CC(C)(C)c1ccc(C(=O)Nc2ccc(N3CCOCC3)cc2)cc1	-30%	?	1.8µM*	nt	-3%	-16%
CN(C)c1ccc(/C=C2\N=C(c3ccc(Cl)c([N+](=O)[O-])c3)NC2=O)cc1	4%	27%	3%	38%	8%	-8%
